# Compound activity (PubChem)
# GLA inh pH 4.5 – qHTS Assay for Inhibitors of Human alpha-Galactosidase at pH 4.5 | Alpha-galactosidase A (Homo sapiens), P06280 | purified enzyme, 4-MU-alpha-Gal fluorescence, pH 4.5 | activity change, negative = inhibition, % at 105 µM | 230,000 tested, under 10 active | AID 1467, 2008;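 further: 0% = full activity with enzyme and -100% = basal without enzyme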
# ALDH1A1 block – qHTS Assay for Inhibitors of Aldehyde Dehydrogenase 1 (ALDH1A1). Aldehyde dehydrogenase 1A1 (Homo sapiens), P00352. Purified ALDH1A1, NADH fluorescence, propionaldehyde substrate. Potency, µM (highest dose often 75.3 µM), for the others: at the highest dose activity, negative = inhibition, hits mostly inhibitors. 7.3% of 220,000 active; active means well fitted inhibition curve with a large enough effect, not every such curve was filed as active; inconclusive means small, poorly fitted or top-dose-only effect, or another doubt; inactive means no such curve, though single readings can be large or run the other way;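 further: potency means the concentration at half of the fitted maximal effect; plate controls were no enzyme wells and a reference inhibitor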
# ALOX12 inhib – qHTS Assay for Inhibitors of 12-hLO (12-human lipoxygenase); Polyunsaturated fatty acid lipoxygenase ALOX12 (Homo sapiens), P18054; purified 12-hLO, xylenol orange hydroperoxide absorbance; Potency, µM (titrated, usually from 57.1 µM), for inactives: at the highest dose activity change, negative = inhibition, actives largely listed as inhibitors; 0.12% of 150,000 active; AID 1452, 2008; further: potency means the concentration at half of the fitted maximal effect; nearly all actives have a fitted effect of over 55% in size
#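 Lipoxygenase turnover measured by absorbance at 573 and 405 nm after Fe-XO development. Human 12hLO 150 nM, arachidonate 40 uM, pH 7.0 Hepes buffer with detergent; 15 min compound preincubation, 30 min reaction.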
# PNC assembly inh – High Content Assay for Compounds that inhibit the Assembly of the Perinucleolar Compartment; PC3M PTB-GFP, PNC prevalence imaging, 16 h; active compounds read low; activity change (PNC), negative = inhibition, % at 10 µM; 3.1% of 140,000 active;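 active means readout at or below -70, meaning at least 70% loss of cells showing the perinucleolar compartment, a nuclear body marking cancer cells; inconclusive means readout between -30 and a set limit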;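 further: plate controls were DMSO wells for no effect and camptothecin positive control wells for full effect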
#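 PC3M cells stably expressing PTB-GFP, 750–1000 cells/well, treated 16 h at 37 °C with compound (23 nl of library stock), in duplicate. After paraformaldehyde fixation and Hoechst stain, imaged at 20x; PNC prevalence scored by image analysis.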
# HPGD block – qHTS Assay for Inhibitors of HPGD (15-Hydroxyprostaglandin Dehydrogenase). purified HPGD, NADH fluorescence kinetic, PGE2 substrate. Potency, µM, without a hit: top-dose activity change, negative = inhibition, most hits filed as inhibitors. 4.3% of 150,000 active; active means well fitted inhibition curve with a large enough effect, not every such curve was filed as active; inconclusive means small, poorly fitted or top-dose-only effect, or another doubt; inactive means no such curve, though single readings can be large or run the other way; further: potency means the concentration at half of the fitted maximal effect
# Target sequence (P15428 whole entry, looked up): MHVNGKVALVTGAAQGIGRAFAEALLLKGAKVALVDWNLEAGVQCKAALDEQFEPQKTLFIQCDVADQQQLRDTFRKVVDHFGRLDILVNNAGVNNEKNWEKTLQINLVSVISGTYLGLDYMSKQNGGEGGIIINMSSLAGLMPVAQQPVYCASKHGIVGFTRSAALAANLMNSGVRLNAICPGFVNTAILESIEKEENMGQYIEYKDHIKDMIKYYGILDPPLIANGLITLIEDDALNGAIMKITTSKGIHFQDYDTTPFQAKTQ
#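 NADH formation kinetics: reaction with 30 uM PGE2 and 1 mM NAD+ (final), 20 nM enzyme, Tris-HCl pH 8 with Tween 20, after 15 min compound preincubation at room temperature. Fluorescence change, last versus first of five reads.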
# GLA spleen mod – qHTS Assay for Inhibitors and Activators of Human alpha-Galactosidase From Spleen Homogenate. Alpha-galactosidase A (Homo sapiens), P06280. human spleen homogenate, 4MU-alpha-Gal fluorescence, 40 min. Potency, µM (titrated, usually from 80 µM), without a hit: at the top dose activity change, negative = inhibition, hits mostly inhibitors. 0.008% of 240,000 active;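 further: potency means the concentration at half of the fitted maximal effect; 0% = enzyme with vehicle and -100% = no enzyme basal signal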
#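 Human spleen homogenate (1 ug) as enzyme source, 4-methylumbelliferyl-alpha-D-galactopyranoside 1 mM final, citrate/phosphate pH 5.0 with 0.01% Tween-20. Compounds 40 min at 37C, NaOH/glycine stop; fluorescence Ex 365/Em 440, Hill-fit AC50.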
# * marks the source's active call; other numbers are inactive results; ? = inconclusive; / = no result given; [ ] = another dose, or the depositor's remark. Hits are enriched below; roughly 10% of the tested compounds scored in any of these assays. Unless noted, the call rests on the fitted dose curve; in most records, active means well fitted curve in the direction sought with a large enough effect; inconclusive means small, poorly fitted or top-dose-only effect, or another doubt; inactive means no such curve, though single readings can be large; an effect the other way counts as inactive or inconclusive. Unless noted, on the % scale 0 is the no-effect control and ±100 the full control effect.
SMILES,GLA inh pH 4.5,ALDH1A1 block,ALOX12 inhib,PNC assembly inh,HPGD block,GLA spleen mod
COC(=O)Cc1ccc(NC(=S)NCCSc2ccc(Cl)cc2)cc1,-7,/,/,/,/,-3%
O=C(CSCc1ccc(F)cc1)NC1CCCC1,3,-5%,-3%,-1,-19%,-2%
O=C(COC(=O)c1ccc([N+](=O)[O-])s1)Nc1ccccc1,-18,?,-4%,?,-3%,5%
O=C1C[C@H](c2ccccc2)Oc2cc(O)cc(O)c21,1,0%,-3%,/,-11%,-2%
CC(C)C(=O)NC(NC(=O)C(C)C)c1ccc([N+](=O)[O-])cc1,9,10%,-1%,?,-14%,3%
O=C1Nc2ccc(I)cc2/C1=C/c1cc(Br)c(O)c(Br)c1,-7,-7%,-25%,/,3.5µM*,7%
CC1(C)CC1C(=O)Nc1ccc([N+](=O)[O-])cc1Br (stereo not given),-22,-6%,-1%,-24,/,0%
COC(=O)[C@@H]1OC(c2ccccc2)O[C@H]1C(=O)OC,/,/,/,/,/,-8%
CCC(C)(C(=O)NC1CCCC1)N(Cc1cccs1)C(C)=O (stereo not given),-7,2%,-1%,-100*,-9%,1%
CC(C)(C)C(=O)NC(=S)NNC(=O)c1sc2ccccc2c1Cl,-6,?,-2%,-112*,-15%,2%
CC1CC2=C(NC(=S)NC2c2ccccc2F)/C(=C/c2ccccc2F)C1 (stereo not given),-8,0.56µM*,/,/,/,0%
CCCn1c(SCC(=O)Nc2nonc2C)nnc1-c1ccoc1C,0,0%,4%,6,-4%,-1%
C/C(=N\NC(=O)c1csc(C)c1C)c1ccc(C)s1,-3,3%,-1%,23,14µM*,-3%
COc1ccc(CNC(=O)c2ccccc2[N+](=O)[O-])cc1,2,11%,-23%,59,11µM*,3%
O=C(COc1ccccc1)NC(=S)Nc1cccc([N+](=O)[O-])c1,1,?,-2%,0,28µM*,-8%
O=C(Nc1ccc2c(c1)OCCO2)N1CCN(c2ccc(F)cc2)CC1,-1,2%,1%,-112*,-7%,-5%
N#CC1=C(N)SC(N)=C(C#N)C1c1ccc([N+](=O)[O-])cc1,5,10µM*,?,50,?,0%
COc1ccc(CN2C(=O)CSC2c2ccncc2)cc1 (stereo not given),-6,4%,/,/,/,4%
O=c1c(-c2cccs2)nc2cncnc2n1C1CC1,/,?,-4%,/,?,-9%
CC(=O)O[C@]1(C)N=NC2(CCCCC2)O1,/,-1%[13.5 µM],-3%[11.4 µM],/,-3%,/
C/C(=N\NC(=O)c1cccc(C)c1)c1cccc(NC(=O)c2ccco2)c1,-4,7%,6%,-1,-15%,8%
CC[C@H](C)[C@H](NC(=O)CNC(=O)[C@H](CCCNC(=N)N)NC(=O)[C@H](CO)NC(=O)[C@H](C)NC(=O)[C@H](Cc1ccc(O)cc1)NC(=O)[C@H](Cc1c[nH]c2ccccc12)NC(=O)[C@H](C)NC(=O)[C@@H]1CCCN1C(=O)[C@H](CC(N)=O)NC(=O)[C@@H](NC(=O)[C@H](CC(=O)O)NC(=O)[C@@H]1CCCN1C(=O)[C@@H](NC(=O)[C@H](CCCNC(=N)N)NC(=O)[C@@H](NC(=O)[C@H](CCC(=O)O)NC(=O)[C@H](CCSC)NC(=O)[C@H](CO)NC(=O)[C@H](Cc1cnc[nH]1)NC(=O)[C@H](CCCNC(=N)N)NC(=O)[C@H](Cc1cnc[nH]1)NC(=O)[C@@H](NC(=O)[C@H](CCCNC(=N)N)NC(=O)[C@@H](N)CO)[C@@H](C)O)[C@@H](C)CC)[C@@H](C)O)[C@@H](C)CC)C(=O)N[C@@H](CCCNC(=N)N)C(=O)N1CCC[C@H]1C(=O)N[C@H](C(=O)NCC(=O)N[C@@H](CCCNC(=N)N)C(=O)N[C@@H](Cc1ccccc1)C(N)=O)C(C)C,/,/,/,/,/,-13%
CC(=O)c1cc(C(=O)Nc2ccccc2C(=O)O)oc1C,-2,0.71µM*,0%,-9,?,-7%
Cc1cccc(CNc2ncnc3ccc(-c4cccc(C#N)c4)cc23)c1,2,?,-6%,/,?,-3%
CCOC(=O)c1cnc(SCC(=O)OC)nc1N,1,-1%,/,/,/,9%
CCOc1ccc(N2C(=O)CC(N)C2=O)cc1 (stereo not given),3,1.1µM*,0%,?,40µM*,-6%
CC1CC(C)(C)CC2(C1)NC(=S)N(c1ccccc1)N2 (stereo not given),-2,16µM*,?,-17,-9%,0%
O=C1N=C(c2ccccc2)S/C1=C\c1cccs1,4,3.5µM*,-10%,38,5.6µM*,2%
